The whole screen tested about 1,400 compounds, of which about 55 (4%) were called active. The rule behind the calls is not given here. Not all results are given here. Measured potencies and affinities stand elsewhere.

This assay is described as follows: viability loss in A549 cells – cell-based, plate reader, cherry-pick samples, cytotoxicity control, dose response (AID 687028).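 Note: cells incubated with compound for three days before reading.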 As to conditions: series mostly up to 19.5 µM; activity change, negative = toxicity: at the top concentration.
As for `COc1ccc2c3c([nH]c2c1)[C@@H](CO)N(Cc1ccc(F)cc1)CC31CN(C(=O)NC(C)C)C1`, the “activity change, negative = toxicity” value was -0.014% [at 21 µM] (inactive).
Next, `Cn1cc(CC(=O)Nc2ccc(Nc3cccnc3)cc2)c2ccccc21`: -6.76% (inactive); `O=S(=O)(c1ccc(F)cc1)N1CC[C@@H]2[C@H]1c1cc(-c3ccc(F)cc3)ccc1N[C@@H]2CO`: -6.49% (inactive); `CCC(=O)N1CC[C@@H]2[C@H](CO)Nc3ccc(-c4cccc(C#N)c4)cc3[C@@H]21`: 2.79% (inactive).
The figure for `CCCCN(C(=O)c1ccc2c(c1)NC(=O)CS2)c1ccccc1` is 4.51% (inactive).
The figure for `O=C(OCc1ccccc1)N1CCCC2CC1c1ccccc12` (stereo not drawn) is 6.02% (inactive); for `C[C@H](NC(=O)[C@@H]1CCCN1C(=O)OC(C)(C)C)c1ccccc1` it is 0.406% (inactive).
Turning to `CC1CCC(CN2CCN=C2Nc2ccccc2)CC1` (stereo not drawn), the “activity change, negative = toxicity” value was 5.22% (inactive).
For the molecule `COc1ccc(-c2oc3ccc(-c4cc(OC)c(OC)c(OC)c4)cc3c2-c2ccc(OC)nc2)cc1`, the “activity change, negative = toxicity” value is -4.28% (inactive).
Next, `COc1cc(-c2cnc3c(NC(C)=O)cc(-c4ccccc4CN(C)C)cn23)cc(OC)c1OC`: 9.33% (inactive); `O=C(C1CCCN(S(=O)(=O)c2cccnc2)C1)N1CCN(c2ccccn2)CC1` (stereo not drawn): -1.36% (inactive); `CCC(C)CN1C(=O)CSCC1(C)C(=O)Nc1ccc2c(c1)OCCO2` (stereo not drawn): -3.44% (inactive).
The figure for `C[C@H](CO)N1C[C@H](C)[C@@H](CN(C)C(=O)CCCN(C)C)OCCCC[C@H](C)Oc2ccc(NC(=O)CCCN(C)C)cc2C1=O` is 5.67% (inactive).
The figure for `COc1cccc(-c2ccc(C3[C@@H]4CN(S(=O)(=O)c5cn(C)cn5)C[C@H]3N4)cc2)c1` (stereo partly drawn) is 1.42% [at 21 µM] (inactive); for `CS(=O)(=O)N1[C@@H]2CNC[C@H]1C2c1ccc(-c2ccccc2)cc1` (stereo partly drawn) it is 4.12% (inactive); for `O=C(NC1CCCCC1)[C@@H]1[C@@H](CO)[C@@H]2Cn3c(cccc3=O)[C@H]1N2Cc1cccnc1` it is 2.63% (inactive).
Regarding `CN(Cc1nccs1)C(=O)c1ccc(OC2CCN(Cc3ccccn3)CC2)cc1`, the “activity change, negative = toxicity” value was -2.25% (inactive).
Next, `COc1ccc(NC(=O)N[C@@H]2CC[C@@H](CCNS(=O)(=O)c3cccc(Cl)c3)O[C@@H]2CO)cc1`: 5.25% (inactive); `COc1ccc(NC(=O)N[C@H]2CC[C@@H](CCn3cc(C4(O)CCCC4)nn3)O[C@@H]2CO)cc1`: 4.25% (inactive); `O=C(NCCc1ccccc1)c1ccccc1NC(=O)C1CCCCC1C(=O)O` (stereo not drawn): 2.25% (inactive).
The figure for `Cc1ccc(OCC(=O)NC2CCSc3ccccc32)cc1` (stereo not drawn) is 5.23% (inactive); for `CC1CC2=C(C(=O)O1)C(c1ccc(Cl)cc1)Nc1ccccc1N2` (stereo not drawn) it is 2.94% (inactive).
The figure for `COc1ccc(C#Cc2ccc([C@H]3[C@@H](CO)N4CCCCN(S(=O)(=O)c5ccccc5)C[C@@H]34)cc2)cc1` is 0.141% (inactive).
With `C[C@H](CO)N1C[C@H](C)[C@@H](CN(C)Cc2ccc(Oc3ccccc3)cc2)Oc2ccc(NC(=O)Cn3cnnn3)cc2CC1=O`, the “activity change, negative = toxicity” value is -2.24% (inactive).
Next, `C[C@@H]1CCCCO[C@@H](CN(C)C(=O)c2ccccc2)[C@@H](C)CN([C@@H](C)CO)C(=O)c2cc(NS(=O)(=O)c3ccc(F)cc3)ccc2O1`: 2.27% (inactive); `C[C@H](CO)N1C[C@H](C)[C@@H](CN(C)C(=O)Cc2ccccc2)OCCCC[C@H](C)Oc2ccc(NS(=O)(=O)c3ccc(F)cc3)cc2C1=O`: -0.634% (inactive).
Next, `Cc1ccc(S(=O)(=O)N(C)C[C@@H]2OCCCC[C@H](C)Oc3ccc(NS(=O)(=O)c4c(C)noc4C)cc3C(=O)N([C@@H](C)CO)C[C@@H]2C)cc1`: -0.321% (inactive); `C[C@@H]1CCCCO[C@@H](CN(C)S(=O)(=O)c2ccc(F)cc2)[C@@H](C)CN([C@H](C)CO)C(=O)c2cc(NC(=O)Nc3ccc(C(F)(F)F)cc3)ccc2O1`: -4.87% [at 21 µM] (inactive); `C[C@@H]1CN([C@H](C)CO)C(=O)c2cc(NC(=O)c3ccncc3)ccc2O[C@@H](C)CCCCO[C@H]1CN(C)Cc1ccc(Cl)c(Cl)c1`: 0.429% (inactive).
The figure for `Cc1ccc(S(=O)(=O)N(C)C[C@@H]2OCCCC[C@H](C)Oc3ccc(NS(=O)(=O)c4c(C)noc4C)cc3C(=O)N([C@H](C)CO)C[C@H]2C)cc1` is -6.59% (inactive); for `C[C@@H]1CCCCO[C@@H](CN(C)Cc2ccccc2)[C@@H](C)CN([C@H](C)CO)C(=O)c2cc(NC(=O)c3ccccc3)ccc2O1` it is -2.93% [at 21 µM] (inactive).
Consider `C[C@@H]1CCCCO[C@@H](CN(C)S(C)(=O)=O)[C@H](C)CN([C@@H](C)CO)C(=O)c2cc(NS(=O)(=O)c3ccc(Cl)cc3)ccc2O1`, for which the “activity change, negative = toxicity” value was 16.8% (inactive).
The figure for `COc1ccccc1CN1[C@H](CO)[C@H]2c3ccccc3N(C(=O)c3ccncc3)C[C@H]21` is 1.88% [at 21 µM] (inactive); for `COc1ccc(C)cc1N(CC(=O)Nc1ccc(S(=O)(=O)N2CCOCC2)cc1)S(C)(=O)=O` it is 2.83% (inactive); for `CCOc1ccc(C(=O)Nc2ccc(CN3CCOCC3)cc2)cc1Br` it is 0.645% (inactive).
Regarding `CCn1c(=O)n(CC)c2cc(N3CCCC3)c(NC(=O)c3ccc(C)cc3)cc21`, the “activity change, negative = toxicity” value is 4.36% (inactive).
As to `Cc1ccccc1S(=O)(=O)N1C[C@@H](O)COC[C@@H]2O[C@H](CC(=O)N3CCCCC3)CC[C@H]21`, the “activity change, negative = toxicity” value was 2.8% (inactive).
Next, `C[C@@H]1CN([C@@H](C)CO)C(=O)Cc2cc(NS(=O)(=O)c3cn(C)cn3)ccc2O[C@H]1CN(C)Cc1ccc(C(=O)Nc2ccccc2N)cc1`: 14.2% (inactive); `CCCNC(=O)N1[C@H](CO)[C@@H](c2ccccc2)C12CN(C(=O)C1CCCCC1)C2`: 4.98% [at 21 µM] (inactive); `O=C(CN1CCN(c2cccc(C(F)(F)F)c2)CC1)N(C1CCCC1)C1CCS(=O)(=O)C1` (stereo not drawn): -6.02% (inactive).
As for `Cc1cc(OCC(=O)NC(Cc2ccc(Cl)cc2)C(=O)O)c2c(C)c(C)c(=O)oc2c1` (stereo not drawn), the “activity change, negative = toxicity” value was 1.6% (inactive).
The figure for `CCc1nc(SCc2ccccc2C)n[nH]1` is 3.95% (inactive); for `Cc1ccc(CCN2CC(C(=O)NCCc3ccccc3)CC2=O)cc1` (stereo not drawn) it is -1.28% (inactive); for `Cc1noc(C)c1S(=O)(=O)Nc1cccc2c1O[C@H](CN(C)C(=O)NC(C)C)[C@H](C)CN([C@@H](C)CO)C2=O` it is 5.39% (inactive).
The figure for `CC(C)C[C@@H](COc1ccccc1)N1CCN(Cc2ccccc2)CCC1=O` is -4.31% (inactive); for `C[C@H](CO)N1C[C@H](C)[C@@H](CN(C)C(=O)Nc2ccc(C(F)(F)F)cc2)OCCCC[C@H](C)Oc2ccc(NS(=O)(=O)c3ccc(F)cc3)cc2C1=O` it is 9.95% (inactive); for `C[C@H](CO)N1C[C@H](C)[C@@H](CN(C)C(=O)Nc2ccc(C(F)(F)F)cc2)OCCCC[C@H](C)Oc2ccc(NS(=O)(=O)c3cccs3)cc2C1=O` it is -23% (inactive).
On to `COc1ccc(NC(=O)N(C)C[C@H]2OCCCC[C@@H](C)Oc3ccc(NS(C)(=O)=O)cc3C(=O)N([C@H](C)CO)C[C@H]2C)cc1`, for which the “activity change, negative = toxicity” value is 4.29% (inactive).
Consider `COc1ccc(S(=O)(=O)Nc2ccc3c(c2)C(=O)N([C@@H](C)CO)C[C@H](C)[C@@H](CN(C)C(=O)Nc2ccc(C(F)(F)F)cc2)OCCCC[C@H](C)O3)cc1`, for which the “activity change, negative = toxicity” value was 8.07% (inactive).
As to `COc1cccc(CNC(=O)[C@H]2[C@H](CO)[C@H]3Cn4c(ccc(-c5ccncc5)c4=O)[C@H]3N2C)c1`, the “activity change, negative = toxicity” value is -0.01% (inactive).
`N#C[C@H]1[C@@H](c2ccc(C3=CCCCC3)cc2)[C@@H](CO)N1S(=O)(=O)c1cccc(F)c1`: the “activity change, negative = toxicity” value was 2.88% (inactive).
Next, `CCOc1ccc(NC(=O)CN(C)C(=O)c2ccccc2OCc2c(C)noc2C)cc1OCC`: -0.912% (inactive); `COc1ccc(N2CCN(c3cc(C(=O)NC4CCCCC4)ncn3)CC2)cc1OC`: 4.44% (inactive); `CC(C)(C)OC(=O)N[C@H]1C=C[C@@H](CC(=O)OCC(F)(F)F)C1`: 2.97% (inactive).
Consider `CCN(CC)c1ccc2cc(C(=O)NCc3ccc(F)cc3)c(=N)oc2c1`, for which the “activity change, negative = toxicity” value is -2.33% (inactive).
Turning to `CC(=O)OCCCN(C)CC/C=C1/c2ccccc2CSc2ccccc21`, the “activity change, negative = toxicity” value is 1.09% (inactive).
`CC(C)Oc1ccc(S(=O)(=O)N2CCOCC2)cc1NC(=O)Cc1ccsc1`: the “activity change, negative = toxicity” value was -1.5% (inactive).
As for `Cc1ccccc1CN1CCN(CC(=O)NC(C)c2ccccc2)CC1` (stereo not drawn), the “activity change, negative = toxicity” value is 8.03% (inactive).

(Values after PubChem BioAssay AID687028 (Broad Institute, 2013).)
